Growth inhibition data for 40 compounds are collected here from PubChem BioAssay (NCI).

Structures are written as SMILES. “And” between values parts separate entries of the source, which are not always exact repeats. Identical values can stand only once. The panel holds about 79,000 compounds, 15% with a hit somewhere; the sample as a whole holds those more often. The source made the active and inactive calls. Cut-off read from the data, not from the text of the source: active = growth inhibition above about 70%; inactive = the rest. Where a SMILES comes first, the peptide text is derived from it.

The nature of the first assay: NCI Yeast Anticancer Drug Screen. Data for the rad50 strain (AID 155).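 Note: 0% = growth of vehicle-only cultures of the same strain.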 To be noted: S. cerevisiae rad50 strain growth inhibition, stronger effect = higher value; at 50.0 µM unless noted. The gist of the method:
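DNA repair mutant yeast, compound exposure, growth read-out; inhibition is taken relative to vehicle.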
As for `O=C(C[n+]1ccccc1)c1ccc(O)c(I)c1`, the growth inhibition was -5.4% (inactive).
For `O=C1C(O)=C(O)C(Br)=C/C1=C(/c1ccccc1S(=O)(=O)O)c1cc(Br)c(O)c(O)c1O`, the growth inhibition is 9.65% (inactive).
Still for that read-out and setting: the figure for `COC1OC2COC(C)(C)OC2C2OC(C)(C)OC12` (stereo not given) is 1.15% (inactive); for `C=CCNc1nc(Cl)nc2c1cnn2C` it is 13.3% (inactive).
Regarding `O=C(O)/C=C\C(=O)Nc1ccc2c(c1)Cc1cc(O)ccc1-2`, the growth inhibition was 7.95% (inactive).
Turning to `CCCCC(Sc1nn(C2OC(COC(=O)c3ccccc3)C(OC(=O)c3ccccc3)C2OC(=O)c2ccccc2)c(=O)[nH]c1=O)C(=O)OCC` (stereo not given), the growth inhibition was -1.45% (inactive).
Take `NC(Cc1ccccc1)C(=O)NC(Cc1ccccc1)C(=O)O` (stereo not drawn) (H-Phe-Phe-OH; configuration not given here): the growth inhibition is 19.6% (inactive) and 11.1% (inactive).
Consider `O=C(O)C(=O)Nc1ccccc1`, for which the growth inhibition was -4.45% (inactive).
Consider `COC1/C=C/OC2(C)Oc3c(C)c(O)c4c(c3C2=O)C(N)=C(NC2CC2)C(=NC(=O)/C(C)=C\C=C\C(C)C(O)C(C)C(O)C(C)C(OC(C)=O)C1C)C4=O` (stereo not given), for which the growth inhibition was 15.7% (inactive).
The same measure, in the same setting: the figure for `CCCCCCN1COCC(COc2ccc(Cl)cc2)OC1` (stereo not given) is 23.8% (inactive); for `Nc1nc(=S)c2c(ncn2CCO)[nH]1` it is -25.1% (inactive).
Turning to `Cn1ccnc1Sc1c([N+](=O)[O-])ncn1C`, the growth inhibition was 3.3% (inactive).
Turning to `CCN(CC)CCNc1cc(OC)c(OC)cc1[N+](=O)[O-]`, the growth inhibition was -35% (inactive).
On the same count and under the same terms, the result for `CC1=Nc2cc(Cl)c(Cl)cc2N(C)/C1=C/C1=C(Cl)C(=O)c2cc3c(Cl)ccc(Cl)c3cc2C1=O` reads -0.05% (inactive); that for `O=C1OC(=O)C2C3CC(C(Br)C3Br)C12` (stereo not given), 3.8% (inactive); that for `CCOC(=N)n1c(=O)n(C2=NCCN2)c2ccccc21`, 0.45% (inactive).
Regarding `CCOC(=O)C(CC(C)C)NC(=O)c1ccc(C)c(OCc2ccccc2)c1[N+](=O)[O-]` (stereo not given), the growth inhibition was 17.9% (inactive).
Turning to `CN1CCC(O)CC1`, the growth inhibition is 7.6% (inactive).
As to `Cc1cccc(C)c1NC(=S)N/C=C(\C#N)C(N)=O`, the growth inhibition is -53.2% (inactive).
Consider `Clc1c(Cl)c(Cl)c(C[n+]2c(Cl)sc3ccccc32)c(Cl)c1Cl`, for which the growth inhibition was 12.6% (inactive).
Consider `Cc1ccc(NC(=O)C(=O)CC(=O)c2sc(Nc3c(C)cccc3C)nc2C)cc1C`, for which the growth inhibition is 13.4% (inactive).
Regarding `CC(=O)Nc1cccc(N=Cc2ccc(N(CCOS(C)(=O)=O)CCOS(C)(=O)=O)cc2C)c1`, the growth inhibition was 73.8% (active).
Turning to `COC(=O)c1ccccc1NC(=O)c1c(-c2ccccc2Cl)noc1C`, the growth inhibition is 72% (active).
As to `CC(=O)CC(=O)Nc1ccc2ccccc2c1`, the growth inhibition was -1.9% (inactive).
Turning to `CC1(C)CC(O)CC(C)(C)N1`, the growth inhibition is 2.9% (inactive).
Take `Nc1c(F)cc(I)cc1F`: the growth inhibition was -3.95% (inactive).
The same measure, in the same setting: the result for `Nc1nc2cc3nc(N)c(N)nc3cc2nc1N` reads -6.4% (inactive).
For `O=C1CCCCCCCCCCCCCCCCC1`, the growth inhibition is -13.3% (inactive).
Regarding `O=C(c1cccc(C(=O)N2CCOCC2)n1)N1CCOCC1`, the growth inhibition is -9.95% (inactive).
As to `COC1COCOC1C(OC)C1OCOCC1OC` (stereo not given), the growth inhibition was -2.25% (inactive).
As for `CCOC(C)=Nc1cc(OC)cc2c1NC(=O)CCS2`, the growth inhibition was -28.9% (inactive).
Regarding `COc1ccc(-c2cccc(C(=O)O)c2C(=O)O)cc1OC`, the growth inhibition was 6.1% (inactive).
As for `O=C1c2cccc3cc([N+](=O)[O-])cc(c23)C(=O)N1C(CO)(CO)CO`, the growth inhibition was 29.9% (inactive).
Regarding `Nc1nc2c(c(=O)[nH]1)N(C=O)C(CCNc1ccc(C(=O)NC(CCC(=O)O)C(=O)O)cc1)CN2` (stereo not given), the growth inhibition was 5.35% (inactive).
As for `CCCC(c1ccc(N(C)C)cc1)c1ccc(N(C)C)cc1`, the growth inhibition is -5% (inactive).
On to `c1ccc2c(c1)/C(=N/c1nccs1)N/C2=N\c1nccs1`, for which the growth inhibition was 14.1% (inactive).
The same measure, in the same setting: the figure for `CC1CCCN2C(=O)CN(c3ccccc3)CC(=O)N12` (stereo not given) is 13.6% (inactive); for `O=c1[nH]c(=O)c2nc3c(=O)[nH]c(=O)[nH]c3nc2[nH]1` it is -14.2% (inactive); for `Nc1ncc2c(n1)-c1ccccc1OC2` it is -29.5% (inactive).
In the case of `CN(C)c1ccc(O[Si](Oc2ccc(N(C)C)cc2)(Oc2ccc(N(C)C)cc2)Oc2ccc(N(C)C)cc2)cc1`, the growth inhibition was 27.6% (inactive).

The next assay in a line: NCI Yeast Anticancer Drug Screen. Data for the mec2-1 strain (AID 157). To be noted: S. cerevisiae mec2-1 strain, stronger effect = higher value; at 50.0 µM unless noted. Summed up: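 Strain: mec2-1 (DNA repair/cell cycle alteration). Compound exposure, then growth measured; inhibition expressed relative to vehicle.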
Take `O=C(C[n+]1ccccc1)c1ccc(O)c(I)c1`: the growth inhibition was 7.65% (inactive).
As for `O=C1C(O)=C(O)C(Br)=C/C1=C(/c1ccccc1S(=O)(=O)O)c1cc(Br)c(O)c(O)c1O`, the growth inhibition is 6.9% (inactive).
Regarding `COC1OC2COC(C)(C)OC2C2OC(C)(C)OC12` (stereo not given), the growth inhibition is 5.35% (inactive).
In the case of `C=CCNc1nc(Cl)nc2c1cnn2C`, the growth inhibition was -3% (inactive).
For `O=C(O)/C=C\C(=O)Nc1ccc2c(c1)Cc1cc(O)ccc1-2`, the growth inhibition was 30.8% (inactive).
Take `CCCCC(Sc1nn(C2OC(COC(=O)c3ccccc3)C(OC(=O)c3ccccc3)C2OC(=O)c2ccccc2)c(=O)[nH]c1=O)C(=O)OCC` (stereo not given): the growth inhibition is -10.6% (inactive).
On to `NC(Cc1ccccc1)C(=O)NC(Cc1ccccc1)C(=O)O` (stereo not drawn) (H-Phe-Phe-OH; configuration not given here), for which the growth inhibition is -0.8% (inactive) and -19.4% (inactive).
Regarding `O=C(O)C(=O)Nc1ccccc1`, the growth inhibition was -15.5% (inactive).
`COC1/C=C/OC2(C)Oc3c(C)c(O)c4c(c3C2=O)C(N)=C(NC2CC2)C(=NC(=O)/C(C)=C\C=C\C(C)C(O)C(C)C(O)C(C)C(OC(C)=O)C1C)C4=O` (stereo not given): the growth inhibition is 32.7% (inactive).
As to `CCCCCCN1COCC(COc2ccc(Cl)cc2)OC1` (stereo not given), the growth inhibition is 18.8% (inactive).
Take `Nc1nc(=S)c2c(ncn2CCO)[nH]1`: the growth inhibition was -32.2% (inactive).
Regarding `Cn1ccnc1Sc1c([N+](=O)[O-])ncn1C`, the growth inhibition was 5.95% (inactive).
Regarding `CCN(CC)CCNc1cc(OC)c(OC)cc1[N+](=O)[O-]`, the growth inhibition is 14.4% (inactive).
Consider `CC1=Nc2cc(Cl)c(Cl)cc2N(C)/C1=C/C1=C(Cl)C(=O)c2cc3c(Cl)ccc(Cl)c3cc2C1=O`, for which the growth inhibition is 8.75% (inactive).
For `O=C1OC(=O)C2C3CC(C(Br)C3Br)C12` (stereo not given), the growth inhibition was -14.4% (inactive).
The same measure, in the same setting: the result for `CCOC(=N)n1c(=O)n(C2=NCCN2)c2ccccc21` reads 0.35% (inactive); that for `CCOC(=O)C(CC(C)C)NC(=O)c1ccc(C)c(OCc2ccccc2)c1[N+](=O)[O-]` (stereo not given), -8.75% (inactive).
Consider `CN1CCC(O)CC1`, for which the growth inhibition is -23.4% (inactive).
On the same count and under the same terms, the figure for `Cc1cccc(C)c1NC(=S)N/C=C(\C#N)C(N)=O` is -72.2% (inactive).
Consider `Clc1c(Cl)c(Cl)c(C[n+]2c(Cl)sc3ccccc32)c(Cl)c1Cl`, for which the growth inhibition was 10.2% (inactive).
As for `Cc1ccc(NC(=O)C(=O)CC(=O)c2sc(Nc3c(C)cccc3C)nc2C)cc1C`, the growth inhibition is -9.95% (inactive).
On to `CC(=O)Nc1cccc(N=Cc2ccc(N(CCOS(C)(=O)=O)CCOS(C)(=O)=O)cc2C)c1`, for which the growth inhibition was 70.5% (active).
Consider `COC(=O)c1ccccc1NC(=O)c1c(-c2ccccc2Cl)noc1C`, for which the growth inhibition is 67.8% (inactive).
For the compound `CC(=O)CC(=O)Nc1ccc2ccccc2c1`, the growth inhibition was -12% (inactive).
On the same count and under the same terms, the figure for `CC1(C)CC(O)CC(C)(C)N1` is -8.7% (inactive); for `Nc1c(F)cc(I)cc1F` it is 2.15% (inactive); for `Nc1nc2cc3nc(N)c(N)nc3cc2nc1N` it is 14.7% (inactive).
In the case of `O=C1CCCCCCCCCCCCCCCCC1`, the growth inhibition is -5.85% (inactive).
Same read-out and setting: the result for `O=C(c1cccc(C(=O)N2CCOCC2)n1)N1CCOCC1` reads 17.1% (inactive); that for `COC1COCOC1C(OC)C1OCOCC1OC` (stereo not given), -12.2% (inactive); that for `CCOC(C)=Nc1cc(OC)cc2c1NC(=O)CCS2`, -20.1% (inactive).
Consider `COc1ccc(-c2cccc(C(=O)O)c2C(=O)O)cc1OC`, for which the growth inhibition is 20.8% (inactive).
In the case of `O=C1c2cccc3cc([N+](=O)[O-])cc(c23)C(=O)N1C(CO)(CO)CO`, the growth inhibition is 12.6% (inactive).
Same read-out and setting: the result for `Nc1nc2c(c(=O)[nH]1)N(C=O)C(CCNc1ccc(C(=O)NC(CCC(=O)O)C(=O)O)cc1)CN2` (stereo not given) reads -12.2% (inactive); that for `CCCC(c1ccc(N(C)C)cc1)c1ccc(N(C)C)cc1`, -22% (inactive).
In the case of `c1ccc2c(c1)/C(=N/c1nccs1)N/C2=N\c1nccs1`, the growth inhibition is -6.35% (inactive).
As for `CC1CCCN2C(=O)CN(c3ccccc3)CC(=O)N12` (stereo not given), the growth inhibition is 2.45% (inactive).
On to `O=c1[nH]c(=O)c2nc3c(=O)[nH]c(=O)[nH]c3nc2[nH]1`, for which the growth inhibition was -21.1% (inactive).
For `Nc1ncc2c(n1)-c1ccccc1OC2`, the growth inhibition is 2.8% (inactive).
On to `CN(C)c1ccc(O[Si](Oc2ccc(N(C)C)cc2)(Oc2ccc(N(C)C)cc2)Oc2ccc(N(C)C)cc2)cc1`, for which the growth inhibition was 37.2% (inactive).
